High-throughput results: PubChem BioAssay, several laboratories
Mtb betalactam – beta-lactam sensitization of Mtb H37Rv; 0.27% of 330,000 active; M. tuberculosis H37Rv growth with meropenem, percent inhibition; inhibition, % at 25 µM; AID 434955; call rule not given here;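 also: growth measured after seven days incubation then overnight dye step; 0% = bacteria only wells and 100% = bacteria with antibiotic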
FBA Mtb inh – inhibits M. tuberculosis FBA enzyme. AID 588726. 2.3% of 360,000 active. inhibition, % at 1 µM. P9WQA3. purified M. tuberculosis FBA, fluorescence read-out;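 also: 0% = vehicle and 100% = reference inhibitor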
Target sequence (P9WQA3 whole entry, looked up): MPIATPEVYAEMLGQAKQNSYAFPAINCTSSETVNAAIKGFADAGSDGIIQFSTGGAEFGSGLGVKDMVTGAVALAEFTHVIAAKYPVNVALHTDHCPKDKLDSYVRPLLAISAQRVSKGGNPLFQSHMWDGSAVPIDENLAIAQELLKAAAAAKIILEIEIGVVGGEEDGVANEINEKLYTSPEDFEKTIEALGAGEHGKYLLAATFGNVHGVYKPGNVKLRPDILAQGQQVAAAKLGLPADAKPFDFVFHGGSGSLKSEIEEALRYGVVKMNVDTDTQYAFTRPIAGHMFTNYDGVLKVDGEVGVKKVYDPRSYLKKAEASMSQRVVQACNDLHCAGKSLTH
GDH-TPI counter-1 – inhibits GDH-TPI coupling enzymes, artifact for Mtb FBA screen; GDH-TPI coupled enzyme counterscreen, NADH absorbance; 1.2% of 360,000 active; inhibition, % at 4.8 µM; in the data active = inhibition above about 30%;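 also: 0% = DMSO wells and 100% = wells lacking the enzyme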
RecA splice inh – blocks M. tuberculosis RecA intein splicing. AID 2221. 0.75% of 290,000 active. cell-free RecA intein splicing, fluorescence. inhibition, % (no concentration beside the values). P9WHJ3; in the data active = inhibition above about 30%;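 also: 0% = vehicle wells and 100% = reference inhibitor control wells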
UGM FP inh – Mtb UDP-galactopyranose mutase inhibition | 0.06% of 320,000 active | purified UGM, fluorescence polarization probe displacement | AID 504406 | inhibition, % at 10 µM | P9WIQ1; in the data active = inhibition above about 10%, passing the limit was not always enough
Target sequence (P9WIQ1 whole entry, looked up): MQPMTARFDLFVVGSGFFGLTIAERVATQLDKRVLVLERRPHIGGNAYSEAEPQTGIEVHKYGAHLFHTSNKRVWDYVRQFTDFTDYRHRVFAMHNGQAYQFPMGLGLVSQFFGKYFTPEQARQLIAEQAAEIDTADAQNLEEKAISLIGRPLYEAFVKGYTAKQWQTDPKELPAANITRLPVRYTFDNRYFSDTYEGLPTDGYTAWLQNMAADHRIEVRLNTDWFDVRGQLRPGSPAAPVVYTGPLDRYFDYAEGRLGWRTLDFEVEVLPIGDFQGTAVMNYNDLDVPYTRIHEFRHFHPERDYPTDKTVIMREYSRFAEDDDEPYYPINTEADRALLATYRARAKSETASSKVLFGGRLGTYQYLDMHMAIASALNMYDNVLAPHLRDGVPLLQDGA
Rv3671c protease – inhibits the M. tuberculosis serine protease Rv3671c; inhibition, % at 5.96 µM; 0.048% of 320,000 active; in the data active = inhibition above about 38%;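 also: extracellular domain of Rv3671c used as enzyme; 0% = enzyme with DMSO and 100% = no enzyme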
Mtb FBA confirm – Mtb FBA inhibition, confirmed; shares compounds with FBA Mtb inh; purified M. tuberculosis FBA, fluorescence read-out; inhibition, % at 1 µM; 78% of 5,600 active;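 also: 0% = vehicle wells and 100% = reference inhibitor wells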
GDH-TPI counter-2 – inhibits GDH-TPI coupling enzymes, flagging Mtb FBA hits. 81% of 5,600 active. GDH-TPI coupled enzyme counterscreen, fluorescence. inhibition, % at 1 µM. shares compounds with FBA Mtb inh; in the data active = inhibition above about 10%
Active calls of the source: *; i = inactive; ? = inconclusive; · = no result given; + = active, no number. Most compounds without a hit are left out; they make up all but 4% or so of the library. Rule as the data show it, unless noted: active = inhibition above about 27%; inactive = the rest.

SMILES | Mtb betalactam | FBA Mtb inh | GDH-TPI counter-1 | RecA splice inh | UGM FP inh | Rv3671c protease | Mtb FBA confirm | GDH-TPI counter-2
O=C(Nc1cc(S(=O)(=O)N2CCCCC2)ccc1N1CCOCC1)c1ccc(C(F)(F)F)cc1 | 1.7 | 1.9 | 9.0 | · | -0.2 | -8.9 | · | ·
Cc1[nH]nc2c1C(C(C)c1ccccc1)C(C#N)=C(N)O2 (stereo not given) | -0.6 | 2.2 | 7.4 | -1.2 | 0.7 | 5.3 | · | ·
Cc1ccc(S(=O)(=O)N2CCN(C(=O)Cc3c(F)cccc3Cl)CC2)cc1 | -0.6 | -0.8 | 0.0 | 0.7 | -0.5 | 2.9 | · | ·
COC(=O)c1ccc(NC(=O)COc2ccc(N(C)S(=O)(=O)c3ccc(C)cc3)cc2)cc1 | -12.7 | -0.3 | -4.8 | · | -1.7 | -28.9 | · | ·
Cc1oc2c(c(C)cc3oc(=O)c(CC(=O)NCCC(=O)O)c(C)c32)c1C | 0.8 | 30.8* | 23.1 | -8.3 | -2.5 | · | 159.0* | 99.2*
Cc1cc(OCC(=O)Nc2cccnc2)c2c(C)cc(=O)oc2c1 | -5.1 | 77.5* | 8.9 | -0.7 | -2.1 | 0.8 | -1.6 | -2.4
O=c1oc2cc(OCCO)ccc2c2c1CCCC2 | 0.0 | 59.5* | 4.6 | 0.1 | 2.2 | 6.0 | 73.7* | 56.6*
Clc1cccc(-c2ccc(-c3nc4ccccn4c3NCc3ccccc3)cc2)c1 | 91.1 | 40.2* | 15.3 | · | · | 7.3 | 151.7* | 116.7*
COc1ccc(/C(O)=C2/C(=O)C(=O)N(Cc3cccnc3)C2c2ccncc2)cc1F (stereo not given) | -5.4 | 0.0 | 17.7 | · | -2.7 | 3.6 | · | ·
COc1cc(-c2nc(CCNC(=O)c3ccco3)cs2)cc(OC)c1OC | 0.4 | 37.2* | -1.0 | -0.2 | -0.7 | 0.3 | 139.1* | 112.5*
Nc1nc(N)c2nc(CNc3ccc(C(=O)NC(CCC(=O)O)C(=O)O)cc3)cnc2n1 (stereo not given) | ? | · | · | · | 3.4 | 2.8 | · | ·
CCCCN(C)C(=O)CCC(=O)Nc1ccc2nc(N3CCOCC3)cc(C)c2c1 | 7.5 | 49.2* | 17.8 | -1.9 | -0.1 | -2.7 | 154.0* | 124.7*
O=c1oc(CCCO)cc2ccc(C#Cc3cccnc3)cc12 | 1.8 | 53.2* | 17.1 | · | -0.9 | -5.5 | 44.8* | 37.1*
CCOC(=O)c1nnc(-c2cccs2)nc1Oc1ccccc1C(=O)OC | -4.6 | -1.1 | 19.8 | 10.2 | -1.0 | -4.9 | · | ·
CCCCN(CC)CCNC(=O)c1cc2c(-c3ccccc3F)nn(C)c2s1 | 4.2 | 45.8* | 4.1 | 6.3 | 0.4 | 0.1 | 46.8* | 35.4*
C=C1C(=O)OCC2C(C(=O)O)=CC3C(C)C(C)=CC123 (stereo not given) | · | -3.8 | -3.1 | · | · | · | · | ·
Cc1nc2nc(-c3ccc(F)cc3)cn2nc1C | ? | 50.4* | 8.8 | i | 3.4 | 3.1 | 43.0* | 38.0*
Cn1cc(S(=O)(=O)N2CCNCC2)cc1C(N)=O | -7.9 | -1.0 | 4.0 | · | 4.2 | -7.8 | · | ·
CCc1cc(=O)oc2c(C)c(OC(C)C(=O)N3CCC[C@@H]3C(=O)O)ccc12 (stereo not given in full) | 0.9 | 42.0* | 17.6 | · | 0.2 | 2.1 | 53.7* | 61.5*
CN(C)CCNC(=O)c1ccc2c(c1)N(Cc1ccc(F)cc1)CCS2 | -0.9 | 86.7* | -1.0 | -12.5 | 4.3 | -1.8 | -5.9 | -5.2
O=c1c(Oc2ccccc2Br)c(C(F)(F)F)oc2c(CN3CCCC3)c(O)ccc12 | 5.3 | -0.7 | 2.7 | · | -0.8 | 3.6 | · | ·
O=C(COc1ccccc1)Nc1cccc(-c2nc3cc4ccccc4cc3[nH]2)c1 | 71.5 | 72.1* | 28.7 | · | -0.5 | -186.8 | 101.2* | 79.4*
O=C(Nc1cnns1)Oc1ccccc1 | · | -0.8 | 1.8 | · | · | · | · | ·
CCc1nc(N2CCN(C(=O)c3ccco3)CC2)c(C#N)c2c1COC(C)(C)C2 | 5.4 | 40.1* | 5.0 | 1.6 | 0.1 | 5.0 | 57.1* | 39.0*
Cc1oc2c(CN3CCCCC3C)c(O)ccc2c(=O)c1-c1ccc(Br)cc1 (stereo not given) | 3.1 | 107.7* | 10.8 | -3.8 | 0.4 | · | 118.3* | 96.6*
SMILES | Mtb betalactam | FBA Mtb inh | GDH-TPI counter-1 | RecA splice inh | UGM FP inh | Rv3671c protease | Mtb FBA confirm | GDH-TPI counter-2
COc1ccc(C(=O)N/C(=C\c2cn(S(=O)(=O)N(C)C)c3ccccc23)C(=O)NCCN2CCOCC2)cc1 | 11.8 | -1.7 | 18.1 | 0.9 | -0.2 | -9.6 | · | ·
COc1ccc(C(=O)C2CCCN(Cc3ccc4nonc4c3)C2)c(OC)c1 (stereo not given) | -0.4 | 56.7* | 3.1 | 1.5 | -0.5 | -1.5 | 153.2* | 134.8*
CC(=O)c1c(C)[nH]c(C(=O)OCC(=O)c2c[nH]c3ccccc23)c1C | 1.1 | -2.6 | 5.6 | · | -1.5 | -23.1 | · | ·
CSc1ccc(/C=C/C(=O)N2CCCN(C)CC2)cc1 | 3.2 | 32.3* | 17.9 | -1.7 | -1.3 | 4.6 | 52.3* | 44.9*
CCCCCCn1c(-c2cccs2)n[nH]c1=S | 9.3 | 47.7* | 183.3* | 2.9 | -4.0 | -10.0 | -3.8 | -7.4
O=C(Nc1cccc(C(F)(F)F)c1)c1cc2c(s1)-c1ccccc1OC2 | 1.7 | 13.9 | 10.0 | -36.6 | 1.3 | -12.6 | · | ·
CCc1nc(C)cn1S(=O)(=O)c1ccc([N+](=O)[O-])cc1 | 2.2 | -2.2 | 11.2 | -0.9 | -0.4 | 3.8 | · | ·
COc1ccc(CNC(=O)c2ccc(NC(=O)C3=CSCCO3)cc2)cc1 | 12.8 | 7.2 | 20.7 | 4.1 | -0.2 | -17.6 | · | ·
CC(=O)N1CCC2(CC1)CC(=O)c1cc(OCC(=O)NCc3ccco3)ccc1O2 | -8.3 | 35.4* | 12.8 | -7.3 | 0.0 | -3.6 | 120.8* | 79.6*
CC(=O)Nc1ccc(NC(=O)C2(C)Cc3c(-c4ccc5c(c4)OCO5)ccnc3O2)cc1 (stereo not given) | · | 52.3* | 0.0 | · | · | · | 6.1 | -5.8
Cc1ccn2c(NCc3ccccc3)c(-c3cccc(SC4CCCCC4)c3)nc2c1 | 2.4 | 28.3* | 13.2 | · | 3.6 | 10.7 | 38.6* | 30.0*
O=C(/C=C/[C@H]1O[C@@H](n2ccc(=O)[nH]c2=O)[C@H](O)[C@@H]1O)NCc1cccs1 | · | -2.6 | · | · | · | · | · | ·
Cc1coc2c1c(C)cc1oc(=O)c(CC(=O)NCCCCCC(=O)O)c(C)c12 | 6.4 | 61.6* | 2.1 | -2.0 | -1.1 | 3.3 | + | 175.0*
COc1ccc2oc(=O)c(C(=O)NC3CCCCCC3)cc2c1 | 3.5 | 9.7 | 17.0 | · | 0.9 | -2.4 | · | ·
O=C(O)c1c(-c2ccccc2)oc2ccc(O)cc12 | 1.2 | 25.8 | -2.9 | -4.4 | 0.5 | 0.7 | · | ·
Cc1cccc(Oc2ccccc2NC(=O)C2=COCCO2)c1 | 5.9 | 0.9 | 0.9 | · | 0.1 | 5.8 | · | ·
Fc1cccc(Cc2c(-c3ccco3)nc3c4ccccc4ccn23)c1 | · | 27.3* | · | · | · | · | 68.1* | 46.1*
COCCn1nc2cc(C(=O)NCc3cc(C(F)(F)F)cc(C(F)(F)F)c3)ccc2c1OC | 5.7 | 47.1* | 6.3 | -1.3 | -2.0 | -4.0 | 56.9* | 41.5*
